MCF10A rereplic – inducers of DNA re-replication in MCF 10A breast cells; MCF 10A DNA re-replication, Hoechst nuclear intensity, 48 h; Potency, µM (top dose mostly 46.1 µM), without a hit: at the top dose activity, positive = re-replication, actives largely listed as activators; AID 624296; actives 2.9% (n = 350,000); further: potency means the concentration at half of the fitted maximal effect; % of control where 0% means no effect; nearly all actives have a fitted effect of over 50% in size
IL-1B inflam inh – blocks inflammasome-driven IL-1 beta release | actives 4.7% (n = 360,000) | AID 743279 | activity change, % at 57.5 µM | THP-1 LPS/ATP IL-1B secretion, AlphaLISA, 16 h; stronger effect = lower value; in the data active means activity change below about -50%; inconclusive means mostly about -30% to -49%; further: on the % scale 0 is the no-effect control and ±100 the full control effect
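THP-1 cells pretreated 1 hr with compounds (up to 57.5 uM final), then stimulated with LPS (250 ng/mL final) plus ATP (1.25 mM final); secreted IL-1B measured by AlphaLISA after 16 hr, decreased signal indicating inhibition.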
SW480 rereplic – induces DNA re-replication in SW480 colon adenocarcinoma cells | actives 1.8% (n = 340,000) | SW480 DNA re-replication, Hoechst DNA content imaging, 48 h | Potency, µM (highest dose often 46.1 µM), without a hit: at the highest dose re-replication activation, usual class: activators; further: potency means the concentration at half of the fitted maximal effect; % of control where 0% means no effect; nearly all actives have a fitted effect of over 55% in size
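Image-based read-out: total Hoechst fluorescence of nuclei (405 nm excitation, 500-530 nm emission), with hits raising the fraction of high-intensity nuclei. SW480 colon cells incubated 48 hr with compounds at 37 C.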
KB-V1 cytotox – KB-V1 MDR subline cytotoxicity; AID 1347076; Potency, µM (titrated, usually from 46.1 µM), most hits filed as cytotoxic; actives 3.4% (n = 400,000); KB-V1 MDR cells viability, CellTiter-Glo, 72 h; further: potency means the concentration at half of the fitted maximal effect; on the % scale 0 is the no-effect control and ±100 the full control effect; nearly all actives have a fitted effect of over 60% in size
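Luminescent ATP read-out (CellTiter-Glo, 10 min) measures survival of drug-selected KB-V1 MDR cells after 72 h, 37 degrees C compound exposure. Medium: phenol-red-free DMEM, 10% FBS. Values from fitted concentration-response curves.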
KB-3-1 cytotox – kills parental KB-3-1 adenocarcinoma cells; Potency, µM (highest dose often 46.1 µM), hits mostly cytotoxic; actives 1.4% (n = 400,000); KB-3-1 viability, CellTiter-Glo ATP luminescence, 72 h; further: potency means the concentration at half of the fitted maximal effect; on the % scale 0 is the no-effect control and ±100 the full control effect; nearly all actives have a fitted effect of over 60% in size
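Cells are dispensed, compounds pinned in, plates held at 37 °C for 72 h, then CellTiter-Glo is added and luminescence read after 10 minutes. Cell line: parental KB-3-1 in phenol-red-free DMEM, 10% FBS.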
* = called active by the depositor; i = inactive; ? = inconclusive; / = no result given; ! = not confirmed by another sample; [ ] = another dose, or the depositor's remark. The list is not random: actives were taken first. Their share in the collection is about 9.9%. Unless noted, the call rests on the fitted dose curve; in most records, active means well fitted curve in the direction sought with a large enough effect; inconclusive means small, poorly fitted or top-dose-only effect, or another doubt; inactive means no such curve, though single readings can be large; an effect the other way counts as inactive or inconclusive.

SMILES | MCF10A rereplic | IL-1B inflam inh | SW480 rereplic | KB-V1 cytotox | KB-3-1 cytotox
O=C(N/N=C/c1ccccc1OCC(=O)N1CCCC1)C(=O)Nc1ccccc1F | ? | -6 | -4% | i | i
CC(NC(=O)CN1C(=O)NC2(CCCCCCC2)C1=O)c1ccccc1 (stereo unspecified) | -3% | 2 | -1% | 23µM* | i
CC(C)(C)C1CCC(N2CCN(c3ccccc3)CC2)CC1 (stereo unspecified) | 5% | 0 | -8% | i | i
O=C(Nc1ccc(Cl)c(NC(=O)c2cccs2)c1)c1ccco1 | 17% | -7 | 3% | i | i
Cc1cc(C)c(NC(=O)COC(=O)c2cccc3c2C(=O)c2ccccc2C3=O)c(C)c1 | ? | ? | -6% | ? | ?
Cc1cccc(NC(=O)COC(=O)CCc2c[nH]c3ccccc23)c1 | 3% | 0 | -13% | ? | i
O=C(Nc1ccc(OC(=O)c2ccccc2)c(-c2nc3ccccc3s2)c1)c1ccccc1 | 21µM* | 58 | ? | i | i
COC(=O)CSc1nc2sc3c(c2c(=O)n1-c1ccccc1C)CC(C)(C)OC3 | / | / | / | i | i
CC(C)OC(=O)CSc1nnc(COc2ccc([N+](=O)[O-])cc2)n1C | 1% | -98* | -2% | i | i
COc1cccc(CCNC(=O)c2cnc3sc(N4CCOCC4)nn3c2=O)c1 | / | / | / | i | i
CCCCCN(C(=O)CN1CCC(Cc2ccccc2)CC1)c1c(N)n(CCCC)c(=O)[nH]c1=O | ? | -78* | ? | i | ?
COc1cc(C(=O)OC(C)c2ccc(F)cc2)ccc1OCC(=O)N1CCOCC1 (stereo unspecified) | -1% | 32 | -1% | i | i
Cc1cc(C(=O)c2ccc(Cl)cc2)c(NC(=O)CCl)s1 | 21µM* | -117* | ? | ? | ?
COc1cc(C2C3=C(COC3=O)Oc3cc4c(cc32)OCO4)ccc1O (stereo unspecified) | ? | 28 | 1.8µM* | 4.6µM* | 3.7µM*
O=c1c2ccccc2c(-c2ccccc2)nn1-c1ccc(Cl)c(Cl)c1 | 7% | -9 | 5% | ? | i
CCOC(=O)C1=CCN(S(=O)(=O)c2ccc(C)cc2)C1c1cccs1 (stereo unspecified) | / | 44 | / | i | i
O=C(c1c2c(nc3ccccc13)C(=O)N(C1CCCCC1)C2)N1CCN(c2ccc(F)cc2)CC1 | / | / | / | i | i
C1COCCNCCOCCOCCN1 | -2% | ? | -1%[9.22 µM] | i | i
CNC(=O)c1cc(Nc2nnc(-c3ccc(C)c(S(N)(=O)=O)c3)c3ccccc23)ccc1OC | -2% | -74* | 9% | ? | i
N#C/C(=N\Nc1ccc(F)cc1)C(=O)C1CC1 | ? | 16 | 22% | i | i
Cc1c(C(=O)N2CCN(CC(=O)Nc3ccccc3Cl)CC2)oc2ccc(Br)cc12 | 23µM* | 7 | -11% | i | i
Cc1cc(C(=O)Nc2cccc3c2O[C@@H](CN(C)S(C)(=O)=O)[C@H](C)CN([C@@H](C)CO)C3=O)n(C)n1 | 0% | 11 | 5% | ? | i
Cc1cccc(NC(=O)c2ccc(S(=O)(=O)NCc3cccnc3)cc2)c1 | -1% | 46 | -4% | 21µM* | ?
CCCOC(=O)c1cccc(Nc2nc(-c3cccnc3)nc3ccccc23)c1 | ? | -98* | ? | ? | ?
O=C(NCc1ccon1)C1CCC(=O)N(CCc2ccc(Cl)cc2)C1 (stereo unspecified) | 5% | i | ? | i | i
SMILES | MCF10A rereplic | IL-1B inflam inh | SW480 rereplic | KB-V1 cytotox | KB-3-1 cytotox
Clc1ccc(OCCCCCN2CCCC2)c(Br)c1 | 14% | ? | ? | ? | i
Cn1c(SCC(=O)N2CCN(c3cccc(Cl)c3)CC2)nnc1-c1ccncc1 | 5% | -2 | 1% | 16µM* | 13µM*
Cc1ccccc1CSCCNC(=S)Nc1ccccc1 | -3% | -158* | -5% | ? | ?
CS(=O)(=O)N(CC(=O)O)Cc1cccc(CN(CC(=O)O)S(C)(=O)=O)c1 | 1% | -2 | -33%[9.22 µM] | i | i
COc1cccc(-c2ncc3ccccc3c2COC(=O)c2ccc(F)cc2)c1 | 36% | -10 | 16%[9.22 µM] | i | i
Oc1c(C(c2ccccc2Cl)N2CCN(Cc3ccccc3)CC2)sc2nc(-c3ccco3)nn12 (stereo unspecified) | / | / | / | i | i
CCc1c(C)sc2nc3c(C(=O)N4CCOCC4)cc(C(=O)c4cc(F)ccc4O)cn3c(=O)c12 | ? | -76* | -1%[1.84 µM] | i | i
COc1cc2c3c(c1)C(C)=CC(C)(C)N3C(=O)C2=O | ? | 0 | 10µM* | i | i
Cc1ccc(C(=O)c2cc([N+](=O)[O-])ccc2N2CCOCC2)cc1 | 3.7µM* | 36 | 3.7µM* | 0.82µM* | 2.1µM*
Cc1ccc(NC(=O)CN2C(=O)NC(Cc3ccccc3)C2=O)c(Br)c1 (stereo unspecified) | -2% | 12 | 0% | i | i
Cc1nc(C)c(CCNS(=O)(=O)c2ccc(C)c(C)c2)s1 | / | / | / | 21µM* | ?
CCC(=O)Nc1cc2c(cc1C(=O)CC)OCCO2 | -2% | -2 | 14% | 21µM* | i
CC(C)c1ccccc1OCCCCCNCCO | ? | -54* | 1% | i | i
CCN(CC)S(=O)(=O)c1ccc(OC)c(NC(=S)Nc2ccc(C)c(C)c2)c1 | ? | -27 | ? | 18µM* | i
COC(=O)c1cccc(NC(=O)c2ccco2)c1 | -1% | -5 | -1% | i | i
COc1ccc(NC(=O)c2ccc3[nH]c(C)cc(=O)c3c2)cc1 | / | / | / | ? | i
COc1cccc(C(C)(O)c2nc(-c3cccc4cccnc34)cs2)c1 (stereo unspecified) | / | 28 | / | ? | ?
COc1ccccc1N1CCN(/N=C/c2cc(OC)c(OC)c(OC)c2)CC1 | -74% | 6 | -81% | 15µM* | i
CC1=C(C(=O)OCC2CCCCC2)C(c2ccc(Cl)cc2)CC(=O)N1 (stereo unspecified) | / | / | / | ? | i
CC1CC(=O)Nc2ccccc2N1S(=O)(=O)c1cccc(Cl)c1 (stereo unspecified) | 11% | -5 | 1% | i | i
CC(C)CC1Nc2ncnc(N3CCN(c4ccccc4)CC3)c2N(Cc2ccccc2)C1=O (stereo unspecified) | -1% | -20 | ? | i | i
O=C(NNc1nc(-c2ccccc2)c2cc(Br)ccc2n1)c1ccc(S(=O)(=O)N2CCCCC2)cc1 | 0% | -6 | 15% | 3.3µM* | i
